56 sequences from PMC7819943, “Rice protein-binding microarrays: a tool to detect cis-acting elements near promoter regions in rice” can be followed below.

Whole data set: some 39,000 sequences, median “fluorescence intensity (a.u.)” near 4,300, cut for the highest 2% near 39,000. The sample as a whole holds a higher share of the highest values than the screen did.

The assay addresses T1, OsSMF1 (Oryza sativa, UniProt Q6ZLB0 1-436).
T1 sequence: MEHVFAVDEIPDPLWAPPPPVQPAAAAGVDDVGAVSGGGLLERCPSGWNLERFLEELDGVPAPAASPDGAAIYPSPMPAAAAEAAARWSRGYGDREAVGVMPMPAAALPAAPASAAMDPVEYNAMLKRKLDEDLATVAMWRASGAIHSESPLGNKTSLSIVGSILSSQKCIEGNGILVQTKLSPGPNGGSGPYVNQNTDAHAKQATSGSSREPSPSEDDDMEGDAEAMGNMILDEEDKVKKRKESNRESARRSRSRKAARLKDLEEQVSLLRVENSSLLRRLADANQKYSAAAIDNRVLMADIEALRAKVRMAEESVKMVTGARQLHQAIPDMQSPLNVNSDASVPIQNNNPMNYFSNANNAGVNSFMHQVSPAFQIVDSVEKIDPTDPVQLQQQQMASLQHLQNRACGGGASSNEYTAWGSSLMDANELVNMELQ
Put plainly: protein-binding microarray (RPBM); PBS, 2% BSA, 51.3 ng/ul salmon testes DNA, 50 uM zinc acetate, 200 nM TF, 25 C, 1 h; high values mean tight binding. Conditions: protein: recombinant; tags: N-terminal polyhistidine and DsRed monomer fusion (pET32a); chain copies: 2; label: CyDye5-dUTP incorporated in the synthesized complementary strand; 3' TTTTT single-stranded linker to array surface; dsDNA, one strand shown. The method, boiled down: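 Transcription factors, each fused N-terminally to a polyhistidine tag and DsRed, were expressed in E. coli BL21-CodonPlus and purified on Ni–NTA. A custom Agilent array was made double-stranded by primer extension with Cy5-dUTP and blocked with 2% BSA. It was incubated with 200 nM protein in PBS, 2% BSA, salmon testes DNA and 50 µM zinc acetate at 25 °C for 1 h, then washed. The binding signal is per-feature fluorescence intensity (arbitrary units) read on an Axon 4000B scanner.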
Consider “CATGGTATTGTTTGATGCCAACTGAATTGATACAATGTGACGGAGTCACCTAGTGCAG”, for which the binding signal is 20500 fluorescence intensity (a.u.).

With “CCGGATCTTCAGCAGAGTCGTGTCACCTGTTTTGATCGTTCGGAGTCACCTAGTGCAG”, the binding signal is 3890 fluorescence intensity (a.u.).

With “AAATGTCTCCCAAAACCTCAAAATTGAGTTCCATTATGAACGGAGTCACCTAGTGCAG”, the binding signal is 61600 fluorescence intensity (a.u.).

Turning to “CGCGCGTGCGGTTCTTGTGTCCGAGGGTGGTGGTGTGTGGCGGAGTCACCTAGTGCAG”, the binding signal is 3360 fluorescence intensity (a.u.).

As to “GATTCGAGATTCAGGTAGGTTGTATAGTTCACGGGAGCAACGGAGTCACCTAGTGCAG”, the binding signal is 64500 fluorescence intensity (a.u.).

For “GAAGGCGGCGCGGAAGTCGGCGCCGGCGACCGGCGGCGTGCGGAGTCACCTAGTGCAG”, the binding signal was 9120 fluorescence intensity (a.u.).

As to “TGAACACGAACGCGACGCTTCTTCTGTCACGTACGCCCGTCGGAGTCACCTAGTGCAG”, the binding signal is 3200 fluorescence intensity (a.u.).

Consider “TATATAAGAGACCTCACCTCCAAGAATCTCCAGAGAGAGACGGAGTCACCTAGTGCAG”, for which the binding signal was 22900 fluorescence intensity (a.u.).

With “ATTGACATGGAGTCATGGACACTCTCCCTGCCTCCTCCCTCGGAGTCACCTAGTGCAG”, the binding signal is 3370 fluorescence intensity (a.u.).

For “TCACATCCACGTATATTCCCTTCCCCTTCTCCAACCTTTCCGGAGTCACCTAGTGCAG”, the binding signal was 9390 fluorescence intensity (a.u.).

For the sequence “TATACACCACGTTTGCTGGCTTGGCTTCCTTCCACACTCCCGGAGTCACCTAGTGCAG”, the binding signal is 4000 fluorescence intensity (a.u.).

As to “CCCGCGTCGCATTCAACGCCACGCACACCACTCCACTCCACGGAGTCACCTAGTGCAG”, the binding signal was 3470 fluorescence intensity (a.u.).

As to “AGAAAATGTGGAATGACGCAAATGCCCTTCTGCCTCCTCGCGGAGTCACCTAGTGCAG”, the binding signal was 5440 fluorescence intensity (a.u.).

With “TCCCCACATCACCCAACACGAGCTCACCACCACCACCACCCGGAGTCACCTAGTGCAG”, the binding signal is 3500 fluorescence intensity (a.u.).

Take “CTACTAATAAGGCGTGTTATTATTGGTCATCAATGGCGTCCGGAGTCACCTAGTGCAG”: the binding signal is 3300 fluorescence intensity (a.u.).

With “CGACTACGAGACGCGAGGTTGAAGACAAGTAAGTACTCCTCGGAGTCACCTAGTGCAG”, the binding signal was 65500 fluorescence intensity (a.u.).

For “CATATCCTCAAGTAGAATTCAAATCCAGTCACATTGCCACCGGAGTCACCTAGTGCAG”, the binding signal was 4130 fluorescence intensity (a.u.).

For the sequence “TGGAGAGGGAACCAACAACAAACAACCAGCTGCCTCGCCGCGGAGTCACCTAGTGCAG”, the binding signal was 47200 fluorescence intensity (a.u.).

“GTTAGTGCCACGTGGCGCCTTCCCATTCGACCGCCGCCCGCGGAGTCACCTAGTGCAG”: the binding signal was 42100 fluorescence intensity (a.u.).

On to “CGCCAGCCACCTCCGGCGCCGTTCGCCAGCCACCACGCGCCGGAGTCACCTAGTGCAG”, for which the binding signal was 37900 fluorescence intensity (a.u.).

Consider “CTATTGTATGAATTGGCTATAGATGATTTGGAGGCAGTAGCGGAGTCACCTAGTGCAG”, for which the binding signal was 3800 fluorescence intensity (a.u.).

Take “ATCGAAGGCGAGAGCTCTTCTTCTTCCCCTCCTCCAAGCACGGAGTCACCTAGTGCAG”: the binding signal is 60500 fluorescence intensity (a.u.).

As for “ATAAAGAAGGGAGGCAGCGGGCGAGCTGTAAAGGAGTACACGGAGTCACCTAGTGCAG”, the binding signal was 32300 fluorescence intensity (a.u.).

“CGCAGCAAGCGTCACGTCACCAACTGTTTGCTCCAACTGTCGGAGTCACCTAGTGCAG”: the binding signal was 9370 fluorescence intensity (a.u.).

Turning to “CTCCGTCCACTGGACAGGGCAGAGGCTGCCTACCAGACACCGGAGTCACCTAGTGCAG”, the binding signal is 4640 fluorescence intensity (a.u.).

For the sequence “AGCTTCAGGAGTTCTTGTCACGTCTCGAGGAAGAGAGGCTCGGAGTCACCTAGTGCAG”, the binding signal is 3740 fluorescence intensity (a.u.).

Turning to “ATATACAGTACACGTTCTTGCCCTCATTGCCACATAGTACCGGAGTCACCTAGTGCAG”, the binding signal is 4020 fluorescence intensity (a.u.).

With “TCCCTCCCTCCGCCGCGCCACGCCCACCCACGCATCCATCCGGAGTCACCTAGTGCAG”, the binding signal is 4110 fluorescence intensity (a.u.).

In the case of “TTACTACACGGATCGCGGTCACGTCACGTGGTCCATAGTCCGGAGTCACCTAGTGCAG”, the binding signal is 6690 fluorescence intensity (a.u.).

In the case of “TGAAAATGGTGTTGGCATCATAAAATATTTAACCAACCCCCGGAGTCACCTAGTGCAG”, the binding signal was 3150 fluorescence intensity (a.u.).

As to “CTGGTCGGCGCGGGCACGCGCTTGCGGAGGCTGGGGAGTCCGGAGTCACCTAGTGCAG”, the binding signal was 39700 fluorescence intensity (a.u.).

Turning to “CTAGATTTATTAATATCGATATGAATGTGGAAAATGCTAGCGGAGTCACCTAGTGCAG”, the binding signal is 18100 fluorescence intensity (a.u.).

As to “TTCACTCGAGGAGGCGGCGGAGGCAGTCCACGTCAGCAACCGGAGTCACCTAGTGCAG”, the binding signal was 39000 fluorescence intensity (a.u.).

Consider “AGCAGGAGAAGGGACCGAGAGAAGAGTCGCAGAGAGAGAGCGGAGTCACCTAGTGCAG”, for which the binding signal was 3660 fluorescence intensity (a.u.).

Turning to “CCGTCTTCTTCCTCCACGTTCCTATCCATGGCGCCAGTTCCGGAGTCACCTAGTGCAG”, the binding signal was 41400 fluorescence intensity (a.u.).

Consider “AACAAGTGTGTTGGTGGTGGTGGAAGTTGTTACAGAATTGCGGAGTCACCTAGTGCAG”, for which the binding signal is 3470 fluorescence intensity (a.u.).

With “TGTCAGTTGGCGAGGGATGCACTGATGACTATGCTAGTGCCGGAGTCACCTAGTGCAG”, the binding signal is 4860 fluorescence intensity (a.u.).

In the case of “CACACCCTTACTGTAGCTATCACTGCACAAAGCCAAAACCCGGAGTCACCTAGTGCAG”, the binding signal was 43600 fluorescence intensity (a.u.).

Take “ACCACGACCACCACAACACCACCACCTCTTCTCCTAGTCACGGAGTCACCTAGTGCAG”: the binding signal is 3570 fluorescence intensity (a.u.).

As for “TTATTTCTACTGCCACGTAGGTGCCACGTCAACGCCACGTCGGAGTCACCTAGTGCAG”, the binding signal was 37400 fluorescence intensity (a.u.).

On to “CGCTCCTCGCCGCCTTGAACCTCACAGCGAAACCTGATCACGGAGTCACCTAGTGCAG”, for which the binding signal was 3270 fluorescence intensity (a.u.).

For “TTCAAATGCCACCTAAACGCCACGTCAACCCCATAGACTACGGAGTCACCTAGTGCAG”, the binding signal is 15600 fluorescence intensity (a.u.).

Consider “CGGCGAGGCGAACTCAACGGGTACGCAAAGCGAAGAGGAGCGGAGTCACCTAGTGCAG”, for which the binding signal was 45600 fluorescence intensity (a.u.).

For the sequence “CCTAAATAAGCTAGCAAAATAGCCAATGCCAGCCAATATTCGGAGTCACCTAGTGCAG”, the binding signal is 28300 fluorescence intensity (a.u.).

As to “TCCCCTCGCGGCGAACGCGCGCGCGCAACGAGAAGCCAAGCGGAGTCACCTAGTGCAG”, the binding signal is 3200 fluorescence intensity (a.u.).

As to “TCGCAACAACAAGAATGATGATGGCATGACGAAAATGCTACGGAGTCACCTAGTGCAG”, the binding signal is 3570 fluorescence intensity (a.u.).

For “CTCAAAGCATTATAAAACTTGCTGGCTTTGTCCCCTTCATCGGAGTCACCTAGTGCAG”, the binding signal is 3250 fluorescence intensity (a.u.).

In the case of “CGGTGGCGGGAACATGTGGGCGGTGGCAGGAGTGCAGGTGCGGAGTCACCTAGTGCAG”, the binding signal was 3810 fluorescence intensity (a.u.).

As to “TCACCGGTCTCATCCCCGTCATATGCATCCTTATCTCCAACGGAGTCACCTAGTGCAG”, the binding signal is 4020 fluorescence intensity (a.u.).

Turning to “AAGTAAATGTAGATAAGGCCGTGTAATAAAGGTTGCTAGTCGGAGTCACCTAGTGCAG”, the binding signal was 56800 fluorescence intensity (a.u.).

Turning to “TTTAATTATATTATCACTGACATGTGGGTCCCACTATATGCGGAGTCACCTAGTGCAG”, the binding signal is 4330 fluorescence intensity (a.u.).

Turning to “CCCGAGAGCGAACGGCCGTCTGCCACGTCATTTTCGCCGCCGGAGTCACCTAGTGCAG”, the binding signal was 29700 fluorescence intensity (a.u.).

Regarding “ATCGTGTGACGACGTCTCGTCTCGTCTCCCTCTCCCGACCCGGAGTCACCTAGTGCAG”, the binding signal is 3260 fluorescence intensity (a.u.).

“GCCTTTCTCTCCACCGCGATTTCTATATATAAAACGCCCCCGGAGTCACCTAGTGCAG”: the binding signal was 9620 fluorescence intensity (a.u.).

Consider “TGTTTGTCGTGACTTAGCTTAGTTGTTGCTGTTGTTGAGCCGGAGTCACCTAGTGCAG”, for which the binding signal was 3400 fluorescence intensity (a.u.).

For the sequence “GAGGTGGGGTGGCTTAGTGACCTCGTGTCGTAGATTGGATCGGAGTCACCTAGTGCAG”, the binding signal was 4900 fluorescence intensity (a.u.).
